High-throughput results as filed in PubChem.
S1P4 ag: S1P4 receptor agonists, primary screen, cell-based. activation, % at 4.98 µM. Sphingosine 1-phosphate receptor 4 (Homo sapiens), O95977. S1P4-expressing cell line, agonist reporter assay. AID 1509, 2009. 0.35% of 220,000 active; in the data active = activation above about 11%;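 note: 0% = DMSO vehicle and 100% = reference agonist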
Target sequence (O95977 whole entry, looked up): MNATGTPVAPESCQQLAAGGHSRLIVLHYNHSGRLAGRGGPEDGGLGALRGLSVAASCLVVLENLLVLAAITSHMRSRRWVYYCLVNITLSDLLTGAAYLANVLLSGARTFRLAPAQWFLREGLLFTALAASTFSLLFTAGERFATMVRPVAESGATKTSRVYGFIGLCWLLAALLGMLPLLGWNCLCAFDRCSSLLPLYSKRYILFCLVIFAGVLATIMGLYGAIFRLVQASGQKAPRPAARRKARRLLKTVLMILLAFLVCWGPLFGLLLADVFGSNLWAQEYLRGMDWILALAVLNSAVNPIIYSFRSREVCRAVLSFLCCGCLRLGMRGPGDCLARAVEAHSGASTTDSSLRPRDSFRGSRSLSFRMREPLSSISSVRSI
Insulin prom up: insulin promoter activators in MIN6 cells, imaging, high-content screening, mouse beta cells; MIN6 insulin promoter-GFP reporter; stronger effect = higher value; z-score at 5 µM; 0.3% of 190,000 active; AID 1625, 2009;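 active = z-score above 3 at 5 µM with at least 500 cells counted in the well; inconclusive = wells under 500 cells, flagged as cytotoxic or low count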
S1P4 antagonist: S1P4 receptor antagonists, primary screen, cell-based; Sphingosine 1-phosphate receptor 4 (Homo sapiens), O95977; 0.26% of 220,000 active; S1P4-expressing cells, antagonist mode, reporter read-out; inhibition, % at 4.98 µM; in the data active = inhibition above about 29%;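 note: 0% = wells stimulated with agonist and 100% = vehicle wells without agonist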
Hsp70 act: Hsp70 transcriptional activators, primary screen, cell-based, HeLa, Hsp70 promoter luciferase, luminescence, 10 µM; HeLa Hsp70 promoter luciferase reporter; scaled: vehicle 0, proteasome-inhibitor control 100%; activation, % at 10 µM; 0.04% of 200,000 active;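 active = activation above the mean across all tested compounds plus 3 SD, cutoff set per campaign, cut at about 5.5% in these data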;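 note: 100% = MG132 at 30 µM as the positive control and 0% = DMSO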
INS promoter inh: inhibitors of insulin promoter-driven GFP, primary screen, imaging, TRM-6 cells (human fetal islet line), eGFP reporter, cell count; reporter expression induced with tamoxifen; inhibition, % at 2 µM; 0.9% of 130,000 active;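 active = inhibition above the mean plus 3 SD, with well images judged a real hit on visual review, cut at about 60% in these data, passing the limit was not always enough; inconclusive = inhibition over the cutoff but images rejected on review; inactive = inhibition not above the cutoff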
S1P3 antag: S1P3 receptor antagonists, primary screen, cell-based | Sphingosine 1-phosphate receptor 3 (Homo sapiens), Q99500 | CHO S1P3 NFAT-BLA reporter, FRET fluorescence, antagonist mode | inhibition, % at 4.98 µM | 0.27% of 170,000 active;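 active = inhibition above the plate cutoff, the mean inhibition of test wells on that plate plus 3 SD, cut at about 28% in these data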;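 note: cells challenged with S1P at its EC80 of 0.8 µM; blue over green emission ratio from cleaved BLA substrate after 4 h stimulation; 0% = S1P-stimulated wells and 100% = unstimulated DMSO-only wells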
Numbers without * were called inactive; i = inactive; ? = inconclusive; . = no result given. This is a sample that favours compounds with a hit; in the whole collection about 1.5% have one here.

SMILES	S1P4 ag	Insulin prom up	S1P4 antagonist	Hsp70 act	INS promoter inh	S1P3 antag
COc1ccccc1Nc1nc2c(s1)CCC2	-1	0.6	-3	0	.	6
CC(C)CCNC1=CC(=O)CC(c2ccccc2)C1 (stereo not given)	0	1.3	-7	0	34	4
Cc1ccc(C)c(C(=O)CN2C(=O)CCC2=O)c1	0	0.22	8	0	.	75*
COc1ccc(OC)c2[nH]c(=O)c(CCNC(=O)c3ccc(Br)o3)cc12	1	-1.1	-12	0	86*	-15
CC(=O)NC(CC(=O)OCC(=O)c1c(N)n(C)c(=O)n(C)c1=O)c1ccccc1 (stereo not given)	0	-0.61	5	0	.	-4
Cc1ccc(CSc2nccc(-c3c(C)nc4ccccn34)n2)cc1	-1	.	-10	.	.	1
CC(C)NC(=O)c1ccc(-n2nc(C(F)(F)F)c3c2CCCC3)cc1	5	0.03	-20	-1	.	-1
Cc1cc2cc(CNC(=O)c3ccc(C)c([N+](=O)[O-])c3)ccc2[nH]1	2	-0.19	-8	0	40	-7
Cc1cc(=O)oc2ccc(OCC(=O)N(Cc3ccc(F)cc3)Cc3ccco3)cc12	-2	-0.93	6	0	-18	1
CCOC(=O)C1CCCN(c2c(N3CCN(c4ccccn4)CC3)c(=O)c2=O)C1 (stereo not given)	0	0.32	-8	0	86*	-4
O=C(c1cc2ccccc2oc1=O)N1CCN(c2ncccn2)CC1	2	.	-3	0	79*	.
N#CCCN1CCNCC1	1	0.56	-6	0	68*	.
Cn1c(SCc2ccccc2)nnc1-c1c[nH]c2ccccc12	-2	-0.83	5	0	.	.
CCOc1ccc(C(=O)OCCN(CC)CC)cc1	0	.	4	0	80*	.
C=CCNC(=O)C1CC2Cn3c(nc4cc5ccccc5cc43)C2N1C (stereo not given)	.	4.4*	.	.	.	.
CCc1cccc(CC)c1NC(=O)CN1C2CCCC1CC(NC(=O)Nc1cccc(OC)c1)C2 (stereo not given)	3	-2.8	-22	0	.	14
Cc1ccc(C2N(c3ccc(Cl)cc3)C(=O)N3CCCN23)cc1 (stereo not given)	1	0.54	14	.	.	2
Cn1c(C(=O)N2CCC(C(=O)N3CCN(Cc4ccc5c(c4)OCO5)CC3)CC2)cc2sccc21	0	4.7*	9	0	50	-26
O=C(NCc1ccccc1Cl)C(=O)NCC(c1ccco1)N1CCOCC1 (stereo not given)	1	-0.11	-7	0	78*	-14
CSc1nc(-c2ccco2)nn1C(=O)c1ccco1	0	-6.6	-21	0	.	-2
CC(C)C1N(S(=O)(=O)c2ccccc2)CCN1S(=O)(=O)c1ccccc1	0	-0.6	-23	0	-15	15
N#Cc1cc2ccccc2nc1SCC(=O)Nc1ccc(S(=O)(=O)N2CCCC2)cc1	1	-0.34	0	0	-21	-16
CC1CC(C)(C)NC(=S)N1CCC(=O)N1CCc2ccccc2C1 (stereo not given)	1	-0.2	3	0	.	0
CCCN(CCC)CC(C)(C)NS(=O)(=O)c1ccc(Cl)cc1	1	0.01	11	.	.	-15
CCOc1ccccc1-c1c2cc(O)c(=O)cc-2oc2cc(O)c(O)cc12	-1	8.1*	-7	0	.	3
SMILES	S1P4 ag	Insulin prom up	S1P4 antagonist	Hsp70 act	INS promoter inh	S1P3 antag
CCOC(=O)c1c(C)nc(-c2ccccc2)nc1NC(=O)CC	2	2.9	-20	0	71*	-15
Cc1ccc2[nH]c(-c3ccccc3)c(CN3CCCC3)c(=O)c2c1	-1	-0.48	11	0	.	-20
Fc1ccc(C2CC(c3ccco3)=NN2c2ccccc2)cc1 (stereo not given)	2	3.5*	-1	0	.	.
COc1ccc(NC(=O)COC(=O)C2CC3C=CC2C3)cc1 (stereo not given)	1	-0.05	-12	0	79*	-7
COc1ccc2c(c1)CCc1c(C(=O)NCc3cccnc3)noc1-2	0	0.07	-9	0	0	70*
O=C1c2cccc3cccc(c23)C(=O)N1c1nncs1	-1	-0.16	-2	0	.	-9
Cc1ccccc1C(=O)c1c[nH]c(C(=O)NCCc2ccccn2)c1	0	0.09	6	0	.	-9
CCOC(=O)N1CCN(Cc2nc3c(c(=O)n(C)c(=O)n3C)n2CCCc2ccccc2)CC1	0	-0.44	6	0	.	-23
CC(=O)c1c(COC(=O)c2cccc(C)c2)nc2ccccc2[n+]1[O-]	1	-0.09	6	.	.	-8
CCOC(=O)c1sc(NC(=O)c2ccccc2F)c(C(N)=O)c1C	2	-0.12	-7	0	79*	2
CCOC(=O)C1CCCN(C2CC(=O)N(c3ccc(C)cc3)C2=O)C1 (stereo not given)	3	-0.22	-7	0	68*	.
N#CCc1nc(CSc2nc3ccccc3s2)cs1	-3	4*	1	0	31	27
COc1ccc(-c2nc(N3CCC(C)CC3)[nH]c(=O)c2C#N)cc1	1	0.66	-4	0	71*	.
CCCC(=O)Nc1sc2c(c1C(=O)OCC)CC(C)(C)OC2	-1	.	6	0	75*	-16
CCOC(=O)Cn1nc(C)n(-c2ccc(C(C)(C)C)cc2)c1=O	1	0.01	-6	0	-48	.
O=C(NCCO)/C(=C\c1ccco1)NC(=O)c1cccs1	0	-0.09	-8	0	-10	-20
Nc1nonc1-c1nc2ccccc2n1CC(=O)Nc1ccccc1	1	-0.08	-18	.	.	2
CCOC(=O)c1oc2c(c1C)/C(=N/O)CCC2	0	.	-16	0	88*	.
C/C(=N\Nc1nc(N2CCCCC2)nc(N2CCOCC2)n1)c1ccccc1O	0	0.37	8	0	.	13
O=C1COc2ccc(C(=O)CSc3nnc(Cc4cccs4)n3-c3ccccc3)cc2N1	-4	-0.17	5	0	71*	.
O=C(CSc1nc(-c2ccccc2)c(-c2ccccc2)[nH]1)NCCN1C(=O)CSC1=O	0	-0.3	-14	0	32	.
Cc1ccc(N2CC(O)=C(c3ccccc3)C2=N)cc1	-2	-0.86	-13	0	73*	3
COc1ccc(/C=N/OCC(=O)N2CCCC2)c(OC)c1	1	-0.41	-10	0	-25	-13
